Test system: Vero E6 infected with SARS-CoV-2
Experiment: inhibition of SARS-CoV-2 cytopathic effect; higher = more antiviral protection, active = above 15
Details: 48 h

Measured: inhibition of SARS-CoV-2 cytopathic effect

NCCCC[C@H](NC(=O)[C@@H]1CCCN1C(=O)[C@@H]1CSSC[C@H](NC(=O)CNC(=O)CNC(=O)CN)C(=O)N[C@@H](Cc2ccc(O)cc2)C(=O)N[C@@H](Cc2ccccc2)C(=O)N[C@@H](CCC(N)=O)C(=O)N[C@@H](CC(N)=O)C(=O)N1)C(=O)NCC(N)=O [terlipressin]
inactive: 1 nM 2.67% | 8.33 nM 0.07% | 100 nM 0.5% | 833.33 nM -0.07% | 10000 nM 0.72%

CC(CNC(=O)c1cccnc1)NC(=O)c1cccnc1 (stereo not given) [nicaraven]
inactive: 1 nM 0.7% | 8.33 nM -0.11% | 100 nM -1.71% | 833.33 nM 0.88% | 10000 nM -0.45%

CC(C)OC(=O)[C@H](C)N[P@@](=O)(OC[C@H]1O[C@@H](n2ccc(=O)[nH]c2=O)[C@](C)(F)[C@@H]1O)Oc1ccccc1
inactive: 1 nM 2.14% | 8.33 nM -0.76% | 100 nM -2.61% | 833.33 nM -0.19% | 10000 nM 0.32%

CC(C)(C)N1CCC(c2ccccc2)(c2ccccc2)CC1 [budipine]
inactive: 1 nM 0.7% | 8.33 nM 3.31% | 100 nM 2.48% | 833.33 nM -0.28% | 10000 nM 1.72%

Nc1ccc(-c2nc3ccc(-c4nc5ccc(N)cc5[nH]4)cc3[nH]2)cc1
inactive: 1 nM -0.32% | 8.33 nM 0.21% | 100 nM -0.94% | 833.33 nM 2.79% | 10000 nM 6.35%

C[C@H](CCC(=O)NCCS(=O)(=O)O)[C@H]1CC[C@H]2[C@@H]3[C@@H](O)C[C@@H]4C[C@H](O)CC[C@]4(C)[C@H]3CC[C@]12C [ursodeoxycholyltaurine]
inactive: 1 nM -1.76% | 8.33 nM 3.52% | 100 nM 1.07% | 833.33 nM -3.74% | 10000 nM -4.25%

CN1CCN2c3c(cccc31)[C@@H]1CN(CCCC(=O)c3ccc(F)cc3)CC[C@@H]12 [lumateperone]
inactive: 1 nM -2.67% | 8.33 nM 2.96% | 100 nM 2.88% | 833.33 nM 2.75% | 10000 nM 2.86%

CN(CCCN1c2ccccc2CCc2ccccc21)CC(=O)c1ccc(Cl)cc1 [lofepramine]
inactive: 1 nM 2.35% | 8.33 nM -0.58% | 100 nM 1.56% | 833.33 nM 2.86% | 10000 nM 0.69%

Cc1cnc(-c2cnc(NCCNc3ccc(C#N)cn3)nc2-c2ccc(Cl)cc2Cl)[nH]1
inactive: 1 nM 2.72% | 8.33 nM 3.19% | 100 nM -2.16% | 833.33 nM 3.98% | 10000 nM 12.1%

CCN(CC)CCOC(=O)C1(c2ccccc2)CCCC1 [caramiphen]
inactive: 1 nM -4.57% | 8.33 nM -4.75% | 100 nM -1.97% | 833.33 nM -0.96% | 10000 nM -3.45%

Cc1ncc([N+](=O)[O-])n1CCO [metronidazole]
inactive: 1 nM 1.71% | 8.33 nM -0.45% | 100 nM 1.81% | 833.33 nM 0.19% | 10000 nM -1.16%

COC(=O)C1=C(C)NC(C)=C(C(=O)OCCSc2ccccc2)[C@@H]1C
inactive: 1 nM -2.31% | 8.33 nM -3.84% | 100 nM -2.77% | 833.33 nM -0.76% | 10000 nM 3.1%

Nc1ccc(C(=O)Nc2cccc(-c3nc(N4CCOCC4)c4oc5ncccc5c4n3)c2)cn1
active: 10000 nM 20.4%
inactive: 1 nM -0.93% | 8.33 nM -2.3% | 100 nM -2.43% | 833.33 nM 0%

CCCCCCCCNC(=O)/C(C#N)=C/c1cn(CCCN(C)C)c2ccccc12 [dynole-34-2]
inactive: 1 nM 5.01% | 8.33 nM 2.28% | 100 nM 2.72% | 833.33 nM 0.28% | 10000 nM 12.6%

N=C(N)NC(=O)Cc1c(Cl)cccc1Cl [guanfacine]
inactive: 1 nM 3.14% | 8.33 nM 4.91% | 100 nM -3.11% | 833.33 nM 1.89% | 10000 nM -0.42%

C[C@]12CC[C@H]3[C@@H](CCC4=CC(=O)CC[C@@]43C)[C@@H]1CC[C@@H]2O
inactive: 1 nM 0.04% | 8.33 nM 2.66% | 100 nM 3.91% | 833.33 nM -1.25% | 10000 nM -0.6%

Cc1ccc(-c2csc3ncnc(SCCC(=O)O)c23)cc1
inactive: 1 nM -0.23% | 8.33 nM 6.66% | 100 nM -1.26% | 833.33 nM 1.22% | 10000 nM 1.11%

Source: the supplement of paper PMC13380429
